# About 83,000 compounds went through this panel and 20% of them were active in at least one assay; those are over-represented in the sample as a whole.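 Treatment: one concentration, 48 hours, 96-well format. Scoring: percent growth, with anything below 10 considered active.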 A number with no mark means an inactive call. Calls of active or inactive are those of the source.
# Assays:
# Test in all cases: NCI-60 one-dose screen, 48 h (100 = growth as untreated, 0 = no growth, -100 = all killed)
# Conditions in all cases: 10 µM unless noted
# DU-145 prostate = test system: DU-145 prostate
# K-562 leukemia = test system: K-562 leukemia
# MALME-3M melanoma = test system: MALME-3M melanoma
# MDA-MB-231 breast = test system: MDA-MB-231 breast
# RXF 393 renal = test system: RXF 393 renal
# SF-268 CNS = test system: SF-268 CNS
# SF-295 CNS = test system: SF-295 CNS
# SF-539 CNS = test system: SF-539 CNS
# UACC-257 melanoma = test system: UACC-257 melanoma
# M14 melanoma = test system: M14 melanoma
# HCT-15 colon = test system: HCT-15 colon
# HT29 colon = test system: HT29 colon
# SNB-75 CNS = test system: SNB-75 CNS
# SNB-19 CNS = test system: SNB-19 CNS
# U251 CNS = test system: U251 CNS
# PC-3 prostate = test system: PC-3 prostate
# SK-MEL-5 melanoma = test system: SK-MEL-5 melanoma
# UACC-62 melanoma = test system: UACC-62 melanoma
# LOX IMVI melanoma = test system: LOX IMVI melanoma
# SK-MEL-28 melanoma = test system: SK-MEL-28 melanoma
Compound,growth (DU-145 prostate),growth (K-562 leukemia),growth (MALME-3M melanoma),growth (MDA-MB-231 breast),growth (RXF 393 renal),growth (SF-268 CNS),growth (SF-295 CNS),growth (SF-539 CNS),growth (UACC-257 melanoma),growth (M14 melanoma),growth (HCT-15 colon),growth (HT29 colon),growth (SNB-75 CNS),growth (SNB-19 CNS),growth (U251 CNS),growth (PC-3 prostate),growth (SK-MEL-5 melanoma),growth (UACC-62 melanoma),growth (LOX IMVI melanoma),growth (SK-MEL-28 melanoma)
Fc1cccc(-c2ccc3c(c2)C2(CCNCC2)CN3)c1,105%,92.6%,109%,91.2%,121%,98.8%,95.4%,98.8%,126%,109%,94.9%,93.1%,92%,112%,107%,98.1%,97.4%,87.4%,92.2%,116%
CCOC(=O)C1=C(C)/C(=C\c2[nH]c(C)c(C(=O)OCC)c2C)N=C1C,96.2%,106%,94.6%,82.8%,101%,79.1%,96.9%,101%,88.9%,95.9%,91.4%,76.7%,89.1%,89.7%,74.1%,84.6%,97.4%,90.9%,1.05% (active),88.3%
O=C(O)c1cn(C2CC2)c2cc(N3CCN(C(=O)Nc4nc(-c5ccc(Br)cc5)cs4)CC3)c(F)cc2c1=O,17%,18%,29.3%,28.9%,25.2%,24.2%,19.5%,23.6%,3.57% (active),23.7%,14.3%,9.27% (active),24%,19.7%,12.7%,19.2%,-41% (active),-1.55% (active),-9.03% (active),42.2%
CC(=O)OC[C@]12CC[C@@H]([C@@H](C)c3nnc(-c4ccncc4)o3)[C@@H]1[C@H]1CC[C@@H]3[C@@]4(C)CC[C@H](OC(C)=O)C(C)(C)[C@@H]4CC[C@@]3(C)[C@]1(C)CC2,102%,46.4%,99.7%,76.3%,104%,92%,74.9%,94.2%,75.3%,91%,77.5%,63.8%,103%,82.7%,64.1%,33.5%,74.3%,58.2%,77.2%,92.8%
C[C@]1(O)CC(=O)[C@]2(O)C3=C(C=C[C@]2(O)C1)C(=O)c1c(O)cccc1C3=O,-82.3% (active),5.36% (active),-96.7% (active),30.2%,-85.3% (active),85.4%,89.8%,82.4%,77.3%,-24.8% (active),-45.5% (active),3.93% (active),20%,101%,72.4%,72.8%,-53.7% (active),16.5%,-51.5% (active),-37.4% (active)
O=C1/C(=C/c2ccc(F)cc2)CN(C(=O)C(Cl)Cl)C/C1=C\c1ccc(F)cc1,-96.5% (active),-6.01% (active),-34.9% (active),-39.8% (active),-91.8% (active),-30.9% (active),-75.9% (active),-97% (active),-43.3% (active),-68.5% (active),-57.9% (active),-24.7% (active),-61.2% (active),-87% (active),-95.5% (active),-74.3% (active),-64.9% (active),-61.1% (active),-90.2% (active),-72.1% (active)
O=C(Nc1cnc(Nc2ccc(N3CCOCC3)nc2)nc1Oc1ccc(C(F)(F)F)cc1)c1ccncc1,66%,78.7%,96.9%,94.5%,93.1%,86.3%,104%,-53.1% (active),92.8%,99%,96.9%,101%,89.8%,91.1%,92.1%,97.4%,95.3%,94.1%,86%,95.8%
CN(C)CCN1C(=O)c2cccc3c(/C=C/CN4C(=O)c5cccc6cccc(c56)C4=O)ccc(c23)C1=O,113%,-46.8% (active),-62.4% (active),-57.4% (active),57%,101%,106%,92.8%,92%,77.9%,-75.6% (active),94%,90.6%,18.7%,90.8%,71.7%,82.2%,98.7%,30.3%,-56.5% (active)
COc1cccc(/C=C/C(=O)c2cccc(Nc3nc(Nc4ccccc4)nc(Nc4ccccc4)n3)c2)c1,85.5%,59.4%,107%,84.6%,-38.8% (active),95.3%,71.4%,96.5%,114%,89.4%,73.4%,65.8%,71.8%,102%,53.8%,73.5%,77.9%,92%,74.4%,112%
O=C1c2cccc3cccc(c23)C(=O)N1C/C=C/c1ccc2c3c(cccc13)C(=O)N(CCO)C2=O,70.4%,79.9%,75.5%,62.1%,27.9%,87.7%,76.5%,72.7%,79.8%,87.8%,75.3%,87%,58.6%,88%,71.1%,51.2%,89.9%,91.4%,87.3%,84.9%
CCN(CC)c1ccc(CNc2cc(C)nc3ccccc23)cc1,77.8%,31%,69.8%,66.6%,68.8%,87.7%,50.9%,74.7%,62.5%,64.8%,69.6%,43.3%,75.2%,73.8%,63.9%,64%,9.25% (active),68.5%,65%,78.4%
Cc1cc(Nc2ccc(C(=O)N3CCCC3)cc2)nc(NCCCNc2ccnc3cc(Cl)ccc23)n1,91.5%,33.9%,54.8%,48.3%,101%,67.8%,103%,65%,105%,82.5%,102%,68.9%,91.2%,84.1%,53.5%,93.3%,92.3%,86.8%,-67.1% (active),92.1%
Cc1cn(-c2cc(NC(=O)c3cncc(C#Cc4c(N)ncc5ccc(F)cc45)c3)cc(C(F)(F)F)c2)cn1,70.5%,3.34% (active),21.5%,27.1%,62.7%,64.6%,85.2%,51.5%,52.9%,26.6%,49.9%,8.94% (active),76.8%,91.9%,80.4%,71.7%,27.4%,33.8%,23%,42.4%
CCNC(=O)Oc1ccc(/C(=C(/CC)Cc2ccccc2)c2ccc(OCCN3CCCC3)cc2)cc1,104%,64.7%,107%,80.1%,94.6%,92.9%,102%,97.2%,90.1%,93.1%,73.1%,98.6%,85.5%,93.4%,91.7%,75%,91.7%,98.3%,91.4%,99%
CCN1C(=O)N(CC)C2C1NN=c1s/c(=C\c3cnc(C)n3C)c(=O)n12 (stereo not given),5.42% (active),15.5%,29.8%,43.8%,-29.3% (active),51.9%,9.05% (active),-20.2% (active),29.7%,4.96% (active),27.7%,0.594% (active),-24.7% (active),25.6%,7.74% (active),17.5%,17.9%,31.2%,34.5%,42.7%

# Source: PubChem BioAssay (NCI)
